Assay results: the supplement of paper PMC9897528

These compounds were tested on Scedosporium aurantiacum CBS 136046 (assay: growth inhibition relative to DMSO control (OD600); higher = more antifungal activity, active = 80 or more; extreme values may be limits of the assay). Settings: 5 µM; 72 h; 37 °C.
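Note: conidia screened in RPMI 1640 medium under 5% CO2, growth read by spectrophotometer, medium with 0.5% DMSO serving as the untreated reference.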

Growth inhibition, inactive:
O=C(NCc1cccc2ccccc12)c1cccs1 0%
CO[C@@]1(NC(=O)Cc2cccs2)C(=O)N2C(C(=O)O)=C(COC(N)=O)CS[C@@H]21 20.8%
CC1(C)Cc2c(C#N)c(SCCc3ccccc3)nc(N3CCOCC3)c2CO1 27.9%
COc1ccc(COc2cc3oc(=O)c4cc(C(C)O)ccc4c3cc2OC)cc1 (stereo not drawn) 2.35%
Nc1nnnn1CCOc1c2[nH]c3ccc(Cl)cc3c2cc2c1[nH]c1ccc(Cl)cc12 49.3%
Cc1cc(C)n2nc(C(=O)NS(=O)(=O)c3c(C)cccc3OC(F)(F)F)nc2n1 0%
NNC(=O)c1ccncc1 3.54%
Oc1c(C(Nc2ccccn2)c2ccccc2)ccc2cccnc12 (stereo not drawn) 35.9%
C=C(C)n1c(=O)n(Cc2ccccc2C)c2ccccc21 21.5%
Cc1ccc(NC(=O)c2cc(Cl)ccc2O)cc1 4.62%
CC[C@H]1OC(=O)[C@H](C)[C@@H](O[C@H]2C[C@@](C)(OC)[C@@H](O)[C@H](C)O2)[C@H](C)[C@@H](O[C@@H]2O[C@H](C)C[C@H](N(C)C)[C@H]2O)[C@](C)(O)C[C@@H](C)C(=O)[C@H](C)[C@@H](O)[C@]1(C)O 0.273%
Fc1ccc2c(/C=C/c3nnn[nH]3)c[nH]c2c1 4.45%
N[C@@H]1CN(c2c(F)cc3c(=O)c(C(=O)O)cn([C@@H]4C[C@@H]4F)c3c2Cl)CC12CC2 7.35%
OCCCCn1cnc2c(O)nc(NCc3ccc(Cl)c(Cl)c3)nc21 5.51%
CCc1cc(Cc2cnc(N)nc2N)cc2c1N(C)CCC2C (stereo not drawn) 16.8%
CC(C)c1cc2c(cc1S(=O)(=O)O)[C@@]1(C)CCC[C@@](C)(C(=O)O)[C@@H]1CC2 30%
O=S(=O)(NCB(O)O)c1ccc(-c2nnn[nH]2)cc1C(F)(F)F 13.6%
CC(N)C12CC3CC(CC(C3)C1)C2 (stereo not drawn) 10.8%
O=c1nc(N2CCN(CC3CCCCC3)CC2)sc2c([N+](=O)[O-])cc(C(F)(F)F)cc12 28.5%
Clc1cc2nc(C3CCNCC3)n(Cc3ccc(CNCCc4c[nH]cn4)cc3)c2cc1Cl 16.1%
CC1(C)CC(NC(=O)C(=O)Nc2ccc(Cl)cc2)CC(C)(C)N1 8.43%
COc1ccc2nc(-c3ccccc3)cc(O)c2c1 17.5%
COc1cc(NS(=O)(=O)c2ccc(C)cc2)c2ncccc2c1 27.9%
O=C(NO)C1(CS(=O)(=O)c2ccc(Oc3ccc(Cl)cc3)cc2)CCOCC1 7.63%
CN(C)[C@@H]1C(=O)C(C(N)=O)=C(O)[C@@]2(O)C(=O)C3=C(O)c4c(O)c(NC(=O)CN5CCCC5)cc(F)c4C[C@H]3C[C@@H]12 0%
O=C(c1ccc(F)cc1)N1CCN2C(=O)c3ccccc3C12c1ccccc1 (stereo not drawn) 12.5%
COC(=O)Nc1nc2c(C)cccc2[nH]1 0%
CCCCSc1nc(N)c2[nH]c(=O)c(=O)n(Cc3ccccc3)c2n1 6.53%
Nc1ccc(-c2nc3cc(C(F)(F)F)ccc3n2C23CC4CC(CC(C4)C2)C3)cc1 27.1%
C[C@@H](O)[C@H](N)C(=O)NS(=O)(=O)c1cccc(-c2ccc3[nH]ncc3c2)c1 21%
CC(C)n1cnc2c(NCc3ccccc3)nc(NCc3ccccc3)nc21 39.6%
N#Cc1c(F)c(Cl)c(NCc2ccccc2)c(C#N)c1F 38.1%
CC[C@@H]1C(=O)OC[C@@H]1Cc1cncn1C 0%
CNC(=O)C1O[C@@H](n2cnc3c(NCc4cccc(I)c4)nc(Cl)nc32)[C@H](O)[C@@H]1O (stereo partly drawn) 3.52%
CCCC(=O)OCCc1ccccc1 0%
Cn1cc(NC(=O)c2cc(NC(=O)c3ccc(/C=C/c4cnc5ccccc5c4)cc3)cn2C)cc1C(=O)NCCN1CCOCC1 0%
Oc1cc(-c2cccc3ccccc23)[nH]n1 7.34%
O=C(NC(=O)N1CCCc2ccccc21)c1ccc(Cl)cc1Cl 3.05%
